Assay outcomes as filed in PubChem.
Pf Dd2 growth – inhibitors of Plasmodium falciparum Dd2 growth; P. falciparum Dd2 growth, SYBR Green, 72 h; active compounds read low; activity change, % at 10 µM; 2.3% of 94,000 active; in the data active = activity change below about -80%; inconclusive = no clear call, values can overlap the other calls
Tcruzi prolif – inhibitors of T. cruzi proliferation | T. cruzi beta-gal in NIH3T3, GalScreen luminescence, 90 h | inhibition, % at 8.34 µM | 5.9% of 77,000 active;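 active = mean inhibition above about 93%, with at least 55% of replicates each passing it, limit read from the data, passing the limit was not always enough; inconclusive = only one of those two conditions holds; inactive = neither condition holds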
C diff growth – inhibitors of Clostridium difficile growth. growth activity, negative = inhibition, % at 16 µg/mL (by protocol). AID 1259249. Clostridium difficile clinical isolate growth, OD600, 24 h; active compounds read low. 0.25% of 86,000 active;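 active = mean growth activity at or below -80% and every replicate also at or below -80%; inconclusive = mean at or below -80% but some replicate above -80%; inactive = mean growth activity above -80%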
Hits are given with their value; ! = not active in a repeat. Only some compounds are listed: those with a hit (about 6.7% of all), similar ones and a draw of the others.

How did Cc1ccc(S(=O)(=O)NCC[C@@H]2CC[C@@H](NC(=O)c3ccccn3)[C@H](CO)O2)cc1 do in these assays?
Pf Dd2 growth: inactive; Tcruzi prolif: inactive; C diff growth: inactive

What do the screens show for `Cc1ccc(S(=O)(=O)N(C)C[C@@H]2OCCCC[C@@H](C)Oc3ccc(NC(=O)Nc4ccc5c(c4)OCO5)cc3C(=O)N([C@@H](C)CO)C[C@@H]2C)cc1`?
Pf Dd2 growth: -83

How did CC(C)NC(=O)N(C)C[C@@H]1Oc2ccc(NC(=O)c3ccncc3)cc2CC(=O)N([C@H](C)CO)C[C@H]1C do in these assays?
Pf Dd2 growth: inactive; C diff growth: inactive

What do the screens show for `O=S(=O)(c1ccc(-c2ccccc2)cc1)N1C[C@@H]2N[C@H](C1)C2c1ccc(-c2ccccc2)cc1` (stereo partly drawn)?
Pf Dd2 growth: -87!; C diff growth: inactive

What do the screens show for `CO[C@@H]1CN(C)C(=O)c2cc(NC(=O)Nc3ccc(Cl)c(Cl)c3)ccc2OC[C@H](C)NC[C@H]1C`?
Pf Dd2 growth: inactive; Tcruzi prolif: inactive; C diff growth: -98

Results for CN1C[C@@H](O)COC[C@H]2O[C@@H](CC(=O)N3CCN(c4ccccc4)CC3)CC[C@@H]21 ?
Pf Dd2 growth: inactive; Tcruzi prolif: inactive; C diff growth: inactive

What do the screens show for `C[C@H]1CN([C@@H](C)CO)C(=O)c2cc(NC(=O)C3CC3)ccc2O[C@H]1CN(C)Cc1ccc(C(=O)Nc2ccccc2N)cc1`?
Pf Dd2 growth: inactive; C diff growth: inactive

What do the screens show for `C[C@@H]1CN([C@H](C)CO)C(=O)c2cc(NC(=O)Nc3ccc4c(c3)OCO4)ccc2O[C@@H](C)CCCCO[C@H]1CN(C)Cc1ccc(C(F)(F)F)cc1`?
Pf Dd2 growth: inactive; Tcruzi prolif: inactive

What do the screens show for `COc1ccccc1-c1ccc2c(c1)O[C@H](CN(C)Cc1ccc3c(c1)OCO3)[C@H](C)CN([C@@H](C)CO)S2(=O)=O`?
Pf Dd2 growth: inactive; C diff growth: inactive

What do the screens show for `C[C@@H]1CN([C@H](C)CO)C(=O)c2cc(NC(=O)Nc3cccc4ccccc34)ccc2O[C@@H](C)CCCCO[C@@H]1CN(C)S(=O)(=O)c1ccc(Cl)cc1`?
Pf Dd2 growth: -85; Tcruzi prolif: inactive; C diff growth: inactive

Results for O=C(C[C@H]1C=C[C@H](NC(=O)C2CCOCC2)[C@@H](CO)O1)NCC1CCCCC1 ?
C diff growth: inactive

How did COc1ccc(S(=O)(=O)Nc2ccc3c(c2)C(=O)N([C@@H](C)CO)C[C@H](C)[C@H](CN(C)C(=O)Nc2ccc(C(F)(F)F)cc2)OCCCC[C@@H](C)O3)cc1 do in these assays?
Pf Dd2 growth: -84; Tcruzi prolif: inactive; C diff growth: inactive

How did COc1ccc2c3c(n(C)c2c1)[C@@H](CO)N(C(=O)C1CC1)CC31CN(C(=O)Nc2cccc(F)c2)C1 do in these assays?
Pf Dd2 growth: -88; C diff growth: inactive

How did CO[C@H](C(=O)N(C)C[C@H]1OCc2ccccc2-c2c(n(C)c3ccccc23)C(=O)N([C@H](C)CO)C[C@H]1C)c1ccccc1 do in these assays?
Pf Dd2 growth: inactive; Tcruzi prolif: inactive; C diff growth: inactive

How did C[C@@H]1CN([C@@H](C)CO)C(=O)Cc2cc(NS(C)(=O)=O)ccc2O[C@H]1CN(C)Cc1ccc(-c2ccccc2)cc1 do in these assays?
Pf Dd2 growth: inactive; Tcruzi prolif: inactive; C diff growth: inactive

How did C[C@@H]1CCCCO[C@H](CN(C)C(=O)C2CCCCC2)[C@H](C)CN([C@@H](C)CO)C(=O)c2cc(NC(=O)NC3CCCCC3)ccc2O1 do in these assays?
Pf Dd2 growth: inactive; Tcruzi prolif: inactive; C diff growth: inactive

How did COc1cccc(NC(=O)N[C@@H]2CC[C@H](CC(=O)Nc3ccc(-c4ccccc4)cc3)O[C@@H]2CO)c1 do in these assays?
Pf Dd2 growth: inactive; Tcruzi prolif: inactive

How did C[C@@H]1CCCCO[C@H](CN(C)C(=O)NC2CCCCC2)[C@@H](C)CN([C@H](C)CO)C(=O)c2cc(NS(=O)(=O)c3ccccc3)ccc2O1 do in these assays?
Pf Dd2 growth: inactive; Tcruzi prolif: inactive; C diff growth: inactive

How did N#C[C@@H]1[C@H](c2ccccc2C2=CCCCC2)[C@@H](CO)N1C(=O)c1cccc(F)c1 do in these assays?
Pf Dd2 growth: -93.9; C diff growth: inactive

What do the screens show for `C[C@@H](NC(=O)C[C@H]1C[C@@H]2c3cc(NS(=O)(=O)c4ccc(F)cc4)ccc3O[C@@H]2[C@H](CO)O1)c1ccccc1`?
Pf Dd2 growth: -99; Tcruzi prolif: inactive; C diff growth: inactive

How did COCC#Cc1ccc([C@H]2[C@H]3CN(S(=O)(=O)c4ccc(OC)cc4)CCCCN3[C@H]2CO)cc1 do in these assays?
Pf Dd2 growth: inactive; Tcruzi prolif: inactive; C diff growth: inactive

Results for C[C@@H]1CCCCO[C@H](CN(C)S(=O)(=O)c2ccc(F)cc2)[C@@H](C)CN([C@@H](C)CO)C(=O)c2cc(NC(=O)Cc3ccccc3)ccc2O1 ?
Pf Dd2 growth: inactive; Tcruzi prolif: inactive

What do the screens show for `C/C=C/c1cnc2c(c1)C(=O)N([C@H](C)CO)C[C@H](C)[C@H](CN(C)Cc1ccccc1F)O2`?
Pf Dd2 growth: inactive; C diff growth: inactive

What do the screens show for `CCC(=O)N1CCCCN2[C@H](CO)[C@@H](c3ccc(/C=C/c4ccccc4)cc3)[C@@H]2C1`?
Pf Dd2 growth: inactive; Tcruzi prolif: inactive; C diff growth: inactive

How did O=C(C1CCCC1)N1CC[C@@H]2[C@H](CO)Nc3ccc(C4=CCCCC4)cc3[C@@H]21 do in these assays?
Pf Dd2 growth: -83.4; C diff growth: inactive

How did C[C@@H]1CCCCO[C@H](CN(C)C(=O)C2CCCCC2)[C@@H](C)CN([C@@H](C)CO)C(=O)c2cc(NC(=O)c3ccccc3)ccc2O1 do in these assays?
Pf Dd2 growth: -85; Tcruzi prolif: inactive; C diff growth: inactive

How did COC(=O)C[C@@H]1C[C@H]2c3cc(NS(=O)(=O)c4ccc(F)cc4)ccc3O[C@H]2[C@H](CO)O1 do in these assays?
Pf Dd2 growth: inactive; Tcruzi prolif: inactive; C diff growth: inactive

Results for CC(C)OC(=O)N(C)C[C@H]1OCc2ccccc2-c2c(n(C)c3ccccc23)C(=O)N([C@H](C)CO)C[C@H]1C ?
Pf Dd2 growth: -83; Tcruzi prolif: inactive

What do the screens show for `N#C[C@H]1[C@@H](c2ccc(C3=CCCC3)cc2)[C@@H](CO)N1S(=O)(=O)c1ccccc1`?
Pf Dd2 growth: inactive; Tcruzi prolif: inactive; C diff growth: inactive

How did C[C@@H]1CCCCO[C@H](CN(C)Cc2ccc(C(=O)Nc3ccccc3N)cc2)[C@@H](C)CN([C@H](C)CO)C(=O)c2cc(NS(C)(=O)=O)ccc2O1 do in these assays?
Pf Dd2 growth: inactive; Tcruzi prolif: inactive; C diff growth: inactive

Results for CN1C(=O)c2cc(NC(=O)c3ccc(F)c(F)c3)ccc2OC[C@H]2O[C@H](CC(=O)N[C@@H]3CCN(Cc4ccccc4)C3)CC[C@@H]21 ?
Tcruzi prolif: inactive; C diff growth: inactive

How did O=S(=O)(c1ccc(F)cc1)N1CCCCN2[C@H](CO)[C@@H](c3ccc(-c4ccccc4)cc3)[C@@H]2C1 do in these assays?
Pf Dd2 growth: inactive; Tcruzi prolif: inactive; C diff growth: inactive

What do the screens show for `C[C@@H]1CN([C@H](C)CO)C(=O)c2cccc(NC(=O)CCCCCC(=O)Nc3ccccc3N)c2O[C@@H]1CN(C)C`?
Pf Dd2 growth: inactive; C diff growth: inactive

What do the screens show for `COc1ccc(S(=O)(=O)N2CC[C@@H]3[C@H]2c2cc(-c4ccccc4F)ccc2N(C)[C@H]3CO)cc1`?
Pf Dd2 growth: inactive; Tcruzi prolif: inactive; C diff growth: inactive
